In the supplement of paper PMC10849652:
About 8,800 targets were measured; listed, in parts, are those with a hit and a random draw of the rest. About 0.5% of all pairs of compound and target were hits.

Key:
Assay in all cases: log2 fold change, soluble protein after heating vs DMSO (PISA); higher = thermal stabilisation; K562 lysate, 10 uM; active = over 0.2 and 3.5 SD of the protein, either way, in both replicates (recomputed)
[1] = compound: CC(=O)c1cnc2ccc(-c3cc(Cl)c(O)c(Cl)c3)nc2c1N[C@H]1CC[C@H](CN(C)C)CC1
Procedure, shortened: (§1)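 To prepare the extract, K562 pellets were dounce-homogenised in PBS pH 7.4 with 1 mM MgCl2, giving crude material at 1 mg/mL protein. This was treated with 10 μM compound for 30 min, then heated in aliquots for 3 min over 48°C-58°C before pooling and addition of NP-40 to 0.5% at 4°C. Centrifugation at 21,000xg for 90 min left soluble protein in the supernatant, which TMTpro 16plex LC-MS/MS quantified with equalised channel sums. Results are log-two fold changes in thermal stability compared with solvent controls, from duplicates.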

[2] = compound: CC1=C(C(CC(=O)N1)C2=CC=C(C=C2)C(F)(F)F)C(=O)NC3=C(C=C4C(=C3)C=NN4)F
Procedure, shortened: as §1

[3] = compound: CC1=C(C=C(C=C1)NC(=O)C2=CC(=CC=C2)C(C)(C)C#N)NC3=CC4=C(C=C3)N=CN(C4=O)C
Procedure, shortened: as §1

[4] = compound: CC1=CC=C(C=C1)SC2=C3C=C(SC3=CN=C2)C(=O)N
Procedure, shortened: as §1

ibrutinib = compound: C=CC(=O)N1CCC[C@@H](n2nc(-c3ccc(Oc4ccccc4)cc3)c3c(N)ncnc32)C1 [ibrutinib]
Procedure, shortened: as §1

ralimetinib = compound: CC(C)(C)Cn1c(N)nc2ccc(-c3[nH]c(C(C)(C)C)nc3-c3ccc(F)cc3)nc21 [ralimetinib]
Procedure, shortened: as §1

[5] = compound: CC(C)(O)CC(=O)NCCn1ccc2ncnc(Nc3ccc(Oc4cccc(C(F)(F)F)c4)c(Cl)c3)c21
Procedure, shortened: as §1

[6] = compound: CC(C)C1=C2N=C(C=C(N2N=C1)NCC3=CC=CC=C3)NCCCCCCN
Procedure, shortened: as §1

[7] = compound: CC1=C(C2=C(C=C1)C(=O)C3=CC=CC=C3N2CCCN)C
Procedure, shortened: as §1

[8] = compound: CC1=C(C=C(C=C1)NC(=O)C2=CC(=CC=C2)N(C)C)NC(=O)C3=CC=C(C=C3)O
Procedure, shortened: as §1

Measured: log2 fold change

PFN3 (UniProt P60673)
Sequence of UniProt P60673 (P60673 whole entry, looked up): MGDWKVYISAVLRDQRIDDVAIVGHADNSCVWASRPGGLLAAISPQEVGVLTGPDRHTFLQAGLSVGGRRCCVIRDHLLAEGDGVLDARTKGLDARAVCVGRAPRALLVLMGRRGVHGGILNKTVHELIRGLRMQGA
inactive: [1] 0.042 | [2] -0.02 | [3] -0.03 | [4] -0.02

PRIMPOL (UniProt Q96LW4)
Sequence of UniProt Q96LW4 (Q96LW4 whole entry, looked up): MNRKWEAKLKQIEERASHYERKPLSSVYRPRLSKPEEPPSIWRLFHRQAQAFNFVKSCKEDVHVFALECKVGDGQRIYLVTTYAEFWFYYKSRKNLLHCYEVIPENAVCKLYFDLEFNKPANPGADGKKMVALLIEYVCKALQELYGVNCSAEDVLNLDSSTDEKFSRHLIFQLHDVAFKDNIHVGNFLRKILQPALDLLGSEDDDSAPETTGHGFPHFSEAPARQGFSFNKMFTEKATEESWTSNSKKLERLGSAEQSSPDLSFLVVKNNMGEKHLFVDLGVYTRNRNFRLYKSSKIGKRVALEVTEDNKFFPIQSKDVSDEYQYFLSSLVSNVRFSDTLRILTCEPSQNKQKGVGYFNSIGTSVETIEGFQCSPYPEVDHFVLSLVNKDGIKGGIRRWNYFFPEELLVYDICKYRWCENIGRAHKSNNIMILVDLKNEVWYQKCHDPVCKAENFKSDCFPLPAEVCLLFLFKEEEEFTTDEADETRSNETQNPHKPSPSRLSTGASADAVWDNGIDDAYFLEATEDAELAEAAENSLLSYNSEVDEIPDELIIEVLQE
inactive: ibrutinib 0.062 | ralimetinib 0.055 | [5] -0.027 | [6] 0.048 | [2] -0.055 | [7] -0.034 | [3] 0.078 | [8] 0.049

PPM1H (UniProt Q9ULR3)
Sequence of UniProt Q9ULR3 (Q9ULR3 whole entry, looked up): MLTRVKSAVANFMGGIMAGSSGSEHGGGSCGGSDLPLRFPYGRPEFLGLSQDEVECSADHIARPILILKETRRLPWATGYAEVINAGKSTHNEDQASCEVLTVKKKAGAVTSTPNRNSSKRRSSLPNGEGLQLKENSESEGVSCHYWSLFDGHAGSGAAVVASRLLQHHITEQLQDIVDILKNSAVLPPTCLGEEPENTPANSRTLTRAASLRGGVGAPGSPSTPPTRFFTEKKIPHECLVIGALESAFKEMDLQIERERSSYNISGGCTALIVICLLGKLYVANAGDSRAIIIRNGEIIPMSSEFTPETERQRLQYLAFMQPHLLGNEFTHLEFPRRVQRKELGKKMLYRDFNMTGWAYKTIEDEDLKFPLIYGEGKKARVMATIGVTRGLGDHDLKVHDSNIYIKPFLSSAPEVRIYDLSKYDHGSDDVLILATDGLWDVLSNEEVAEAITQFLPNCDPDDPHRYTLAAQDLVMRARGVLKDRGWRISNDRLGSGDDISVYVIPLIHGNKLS
inactive: ibrutinib 0.058 | [1] -0.032 | ralimetinib -0.008 | [5] -0.035 | [6] 0.019 | [7] -0.028 | [3] 0.048 | [8] -0.007 | [4] 0.02

PTK2 isoform 2 (UniProt Q05397)
Sequence of UniProt Q05397 (Q05397 whole entry, looked up): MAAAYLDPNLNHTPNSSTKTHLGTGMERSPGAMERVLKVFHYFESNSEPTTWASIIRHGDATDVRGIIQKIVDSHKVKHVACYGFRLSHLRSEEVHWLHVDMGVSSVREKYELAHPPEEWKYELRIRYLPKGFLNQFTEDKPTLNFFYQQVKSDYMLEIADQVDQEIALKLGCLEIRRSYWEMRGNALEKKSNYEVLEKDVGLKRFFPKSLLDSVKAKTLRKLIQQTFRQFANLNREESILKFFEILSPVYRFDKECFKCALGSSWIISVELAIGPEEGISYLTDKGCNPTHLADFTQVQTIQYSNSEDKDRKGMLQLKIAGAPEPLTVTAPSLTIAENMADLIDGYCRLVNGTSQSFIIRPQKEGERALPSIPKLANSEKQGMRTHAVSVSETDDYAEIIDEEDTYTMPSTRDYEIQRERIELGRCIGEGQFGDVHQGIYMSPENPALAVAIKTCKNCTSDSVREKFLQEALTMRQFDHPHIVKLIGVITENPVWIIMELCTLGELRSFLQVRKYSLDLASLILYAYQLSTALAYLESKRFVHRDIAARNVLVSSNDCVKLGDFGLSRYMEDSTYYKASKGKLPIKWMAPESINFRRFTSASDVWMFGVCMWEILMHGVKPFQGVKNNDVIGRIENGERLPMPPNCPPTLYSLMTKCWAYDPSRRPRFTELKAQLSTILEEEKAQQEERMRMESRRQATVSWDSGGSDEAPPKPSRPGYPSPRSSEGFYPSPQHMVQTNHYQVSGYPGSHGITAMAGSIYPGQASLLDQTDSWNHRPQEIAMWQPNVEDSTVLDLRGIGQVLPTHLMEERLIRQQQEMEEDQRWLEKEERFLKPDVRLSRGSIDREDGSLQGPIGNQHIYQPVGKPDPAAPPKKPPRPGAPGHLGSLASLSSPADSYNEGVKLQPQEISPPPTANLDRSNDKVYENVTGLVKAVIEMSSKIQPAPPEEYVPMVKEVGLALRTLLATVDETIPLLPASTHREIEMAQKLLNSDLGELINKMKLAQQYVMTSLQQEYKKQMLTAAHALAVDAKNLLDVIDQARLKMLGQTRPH
inactive: ibrutinib 0.173 | [1] -0.047 | [6] -0.002 | [7] -0.138 | [4] -0.053

PPP2R5C isoform 2 (UniProt Q13362)
Sequence of UniProt Q13362 (Q13362 whole entry, looked up): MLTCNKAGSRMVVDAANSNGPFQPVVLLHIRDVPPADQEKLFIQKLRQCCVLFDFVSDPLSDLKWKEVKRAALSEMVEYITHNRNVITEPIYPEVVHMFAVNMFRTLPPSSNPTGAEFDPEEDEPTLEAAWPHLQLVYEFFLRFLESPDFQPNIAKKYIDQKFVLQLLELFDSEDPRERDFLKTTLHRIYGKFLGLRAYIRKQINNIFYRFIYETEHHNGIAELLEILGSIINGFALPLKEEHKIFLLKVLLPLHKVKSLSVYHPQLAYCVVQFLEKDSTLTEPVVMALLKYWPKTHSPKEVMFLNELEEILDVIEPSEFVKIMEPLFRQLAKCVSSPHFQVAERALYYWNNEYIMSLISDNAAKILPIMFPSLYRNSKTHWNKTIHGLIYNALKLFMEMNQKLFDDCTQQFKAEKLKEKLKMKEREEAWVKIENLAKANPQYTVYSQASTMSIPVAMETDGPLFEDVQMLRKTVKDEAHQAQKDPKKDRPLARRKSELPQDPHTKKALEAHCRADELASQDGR
inactive: ibrutinib -0.145 | ralimetinib -0.016 | [5] -0.02 | [6] 0.02 | [2] -0.012 | [7] 0 | [3] -0.155 | [8] 0.08
